D2 ag-1 – activates the human D2 dopamine receptor; AID 624465; DiscoveRx PathHunter D2 beta-arrestin, luminescence, 90 min; 100% = 57 uM dopamine signal; activation, % (no concentration beside the values); 0.084% of 360,000 active; in the data active = activation above about 40%; inconclusive = between about 15% and that limit
Target sequence (P14416 whole entry, looked up): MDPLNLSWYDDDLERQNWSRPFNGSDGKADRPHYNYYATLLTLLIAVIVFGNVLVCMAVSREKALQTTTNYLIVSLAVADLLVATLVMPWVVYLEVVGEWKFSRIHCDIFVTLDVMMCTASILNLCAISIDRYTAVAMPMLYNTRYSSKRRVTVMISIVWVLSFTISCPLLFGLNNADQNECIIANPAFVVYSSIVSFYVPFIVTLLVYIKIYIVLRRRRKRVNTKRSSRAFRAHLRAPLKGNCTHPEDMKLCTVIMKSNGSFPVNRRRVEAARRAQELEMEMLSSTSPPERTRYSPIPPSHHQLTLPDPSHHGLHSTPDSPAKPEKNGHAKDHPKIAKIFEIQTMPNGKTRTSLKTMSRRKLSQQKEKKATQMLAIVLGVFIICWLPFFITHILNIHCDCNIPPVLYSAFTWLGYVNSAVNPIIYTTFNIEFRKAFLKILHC
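Agonist mode: compounds alone added to overnight-plated D2 PathHunter cells for 90 min at 37 C, with 57 uM final dopamine (EC100) defining full response. Beta-arrestin recruitment detected by chemiluminescent reagent, read after 1 h at ambient temperature.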
D2 PAM-1 – D2 dopamine receptor (human) potentiation. potentiation, % at 10 µM. HEK293 T-REx D2, calcium flux, EC20 dopamine potentiation. 0.34% of 340,000 active. AID 485347;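 active = potentiation over 3 SD above the plate norm, cut at about 30% in these data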
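Potentiation of an EC20 dopamine calcium response measured kinetically over 180 s, after a preceding 180 s compound-only read flagging agonists. Cells: inducible Hek293 Trex D2 line, 4000/well, cultured overnight at 30 C before dye loading.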
D2 ag-2 – D2 dopamine receptor (human) agonism; P14416; HEK293 T-REx D2 cells, calcium flux agonist mode; activation, % at 2 µM; 0.53% of 340,000 active; AID 485358;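 active = activation over 3 SD above normal in the single-dose calcium agonist read, cut at about 30% in these data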
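Agonism is scored from calcium flux in a force-coupled, inducible HEK293 cell line expressing D2, read kinetically for 180 s after compound addition against dopamine controls.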
D2 antagonist – antagonizes the human D2 dopamine receptor | P14416 | HEK293 TREx D2 cells, calcium flux, dopamine EC80 | inhibition, % at 10 µM | 2% of 340,000 active | AID 485344; in the data active = inhibition above about 30%; inactive = below that, where a call was filed
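Dopamine at EC80 is the agonist stimulus; test compounds precede it by 180 s. Calcium flux read kinetically in a force-coupled, inducible HEK293 T-REx D2 cell line.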
D2 PAM-2 – positive allosteric modulators of human D2 dopamine receptor | P14416 | DiscoveRx D2 beta-arrestin cells, luminescence, 90 min; 100% = 57 uM dopamine signal | potentiation, % (concentration not given with the values) | 0.23% of 360,000 active | AID 624464; in the data active = potentiation above about 50%; inconclusive = mostly about 30% to 49%
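PathHunter beta-arrestin assay in DiscoveRx D2 cells. Compounds were added with an EC20 of dopamine (50 nM final) for 90 min at 37 deg C. Luminescence was read 1 h after detection reagent, with 57 uM dopamine as the EC100 control.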
D3 arrestin ag – confirmation of human D3 dopamine receptor agonists, beta-arrestin; shares compounds with D2 ag-2; DiscoveRx D3 beta-arrestin cells, luminescence, 90 min; Potency, µM (highest dose often 76.9 µM), hits mostly activators; 4% of 2,300 active; AID 720506; also: nearly all actives have a fitted effect of over 70% in size
D2 ag-3 – activates human D2 dopamine receptor in D3 counterscreen; shares compounds with D2 ag-2; DiscoveRx PathHunter D2 beta-arrestin, luminescence, 90 min; response scale: percent relative to full dopamine signal; Potency, µM (titrated, usually from 76.9 µM), most hits filed as activators; 5.9% of 2,300 active; also: nearly all actives have a fitted effect of over 70% in size
A number is an active result; i = inactive; ? = inconclusive; nt = not tested or not shown; ! = not confirmed by another sample. Rows were chosen to be rich in hits. Some 2.4% of all compounds tested hit in one or more screens of this group. Unless noted, calls follow the shape of the dose curve; as a rule, active = well fitted activation curve with a large enough effect; inconclusive = small, poorly fitted or top-dose-only effect; inactive = flat fitted curve, though single readings scatter.

SMILES	D2 ag-1	D2 PAM-1	D2 ag-2	D2 antagonist	D2 PAM-2	D3 arrestin ag	D2 ag-3
CC(C)(C)c1ccc(OCC(=O)N(Cc2ccco2)Cc2ccccc2F)cc1	nt	i	i	nt	nt	nt	nt
CCc1ccc(NC(=O)CCCc2nc(-c3ccco3)no2)cc1	nt	i	i	nt	nt	nt	nt
CC(=O)OCC1=C[C@@H]2OC(=O)C3=CO[C@@H](O[C@@H]4O[C@H](CO)[C@@H](O)[C@H](O)[C@H]4O)[C@H]1[C@@H]32	i	i	i	i	i	i	i
COc1ccc(NC(=O)c2cccs2)cn1	i	i	i	i	i	nt	nt
CC1CCN(C2CCN(S(=O)(=O)c3ccc(F)cc3)CC2)CC1	i	i	i	i	i	nt	nt
Cc1c(C(=O)N2CCC(C)CC2)c(S(=O)(=O)N2CCN(c3ccc(Cl)cc3)CC2)c(C)n1C	nt	i	i	nt	nt	nt	nt
C(#Cc1ccccc1)CN1CCN(c2ccccn2)CC1	i	i	45.2	i	i	i	i
Cn1c2ccccc2c(=O)c2c(=O)n(C3CCCCCC3)c(C3CCCCC3)nc21	i	i	40.3	i	i	i	i
COc1cc(OC)c(NC(=O)Nc2cccc(OCc3cc(=O)n4ccccc4n3)c2)cc1Cl	nt	i	i	nt	nt	nt	nt
Cn1c(=O)oc2cc(S(=O)(=O)NCCN3CCCCCC3)ccc21	i	i	i	i	i	nt	nt
CCOC(=O)[C@H]1[C@H]2COc3ccc(Br)cc3[C@@H]2N2C(=O)CN(Cc3ccc(Cl)cc3)C(=O)[C@@]12C	i	nt	nt	nt	i	nt	nt
Cc1nc2ncnn2c(C)c1CCC(=O)NCCCN1CCN(c2cccc(Cl)c2)CC1	?	i	76	72	i	i	?
COC(=O)C1CCN(Cc2cc(=O)oc3cc(OC)ccc23)CC1	i	i	56	i	i	?	?
COCc1cc(CN2CCN(CCCc3ccccc3)C(CCO)C2)ccc1OC (stereo not drawn)	i	i	i	i	i	nt	nt
CCCn1c(=O)c2sccc2n2c(CCCC(=O)Nc3cccc(CC)c3)nnc12	nt	i	i	nt	nt	nt	nt
O=C1C=C(c2ccccc2)C[C@@H](c2ccc(Cl)cc2)C1	i	i	i	i	i	i	i
Cc1ccc(NC(=O)CN2C(=O)CCc3ccccc32)cc1C	nt	i	i	nt	nt	nt	nt
O=C(NCCN1CCN(c2ccccc2F)CC1)c1ccc2nc3ccccc3c(=O)n2c1	i	i	67.4	56.7	i	i	?
Cc1cc(NC(=O)CCC(=O)N(c2ccc(F)cc2)C(C(=O)NC2CCCC2)c2ccc(C)o2)no1 (stereo not drawn)	i	i	i	i	i	nt	nt
C[C@H](NC(=O)c1[nH]cnc1C(=O)N[C@H](C)c1ccccc1)c1ccccc1	i	i	i	i	i	i	i
CCc1ccc(NC(=O)Nc2cn(C)c(=O)c3ccccc23)cc1	nt	i	i	nt	nt	nt	nt
COc1cc(OC)c(NC(=O)C(CC(C)C)N2Cc3ccccc3C2=O)cc1Cl (stereo not drawn)	nt	i	i	nt	nt	nt	nt
O=S(=O)(c1ccc(Br)cc1)N1CCCN(Cc2ccccc2F)CC1	i	i	41	i	i	i	i
CN(Cc1ccccc1)CC(O)COc1ccc(CNCCOc2cccnc2)cc1 (stereo not drawn)	?	i	56	83	i	1.4µM	i
CN(C)S(=O)(=O)n1cnc([C@@H]2[C@@H]3C(=O)OC[C@@H]3C[C@]23N=CN(Cc2ccccc2)C3=O)c1	i	i	i	30.9	i	i	i
SMILES	D2 ag-1	D2 PAM-1	D2 ag-2	D2 antagonist	D2 PAM-2	D3 arrestin ag	D2 ag-3
COc1ccc(C(=O)N2CCN(c3nc4c(C)c(Cl)ccc4s3)CC2)c(OC)c1	nt	i	i	nt	nt	nt	nt
COc1ccc([C@H]2CC(=O)C=C(c3ccccc3Oc3ccccc3)C2)cc1	i	i	i	i	i	i	i
CCc1noc(-c2ccc(NC(C)c3ccccc3)c([N+](=O)[O-])c2)n1 (stereo not drawn)	nt	i	i	nt	nt	nt	nt
Clc1ccc(CN2CCN(c3ncccn3)CC2)cc1	68.3	i	73.0	84.9	53.1	?	2.82µM
CCOc1ccccc1C(=O)NC1CC2CCCC(C1)N2C1CC1 (stereo not drawn)	i	i	i	i	i	nt	nt
CCOc1ccc(NC(=O)N2CCN(S(=O)(=O)c3ccc4c(ccn4C)c3)CC2)cc1	nt	i	i	nt	nt	nt	nt
CCN(CC)CCNC(=O)c1ccc(NC(C)=O)cc1	i	i	i	i	i	nt	nt

Screening results: PubChem BioAssay, National Center for Advancing Translational Sciences (NCATS)
